According to PubChem BioAssay (NCATS):
Where “and” joins values, the source holds several entries; their conditions need not be identical. Equal entries are not always repeated. Records with an inconclusive call do not appear. Calls of active or inactive are those of the source. Unless noted, the call rests on the fitted dose curve; in most records, active means well fitted curve in either direction with a large enough effect (not every such curve was filed as active); inconclusive means small, poorly fitted or top-dose-only effect, or another doubt; inactive means flat fitted curve, though single readings scatter.

Tests used:
[1] = AP1 Signaling Pathway (AID 357); settings: ME-180 AP-1-bla reporter, EGF-induced, beta-lactamase ratio, 5 h; at 17.2 µM (top of the series) unless noted;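 further: ME-180 reporter cells stimulated with EGF at its EC50 level; on the % scale 0 is the no-effect control and ±100 the full control effect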
In short: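 Beta-lactamase reporter under AP-1 response element, ME-180 background. Stimulus: EC50 EGF. Compound exposure 5 h, 37 °C. Detection: CCF4, 2.5 h RT, 460/530 nm. Values: AC50 from titration.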

[2] = biological target: Cytochrome P450 1A2 (Homo sapiens) (UniProt P05177); assay: p450-cyp1a2 (AID 410; calls by dose curve; further: potency means the concentration at half of the fitted maximal effect;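 on activity change, negative = inhibition: -100% = full effect of reference inhibitor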)
In short: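 20nM CYP1A2, 100uM Luciferin-ME (=Km), 100mM KPO4; cpd 10 min RT; +NADPH regen, 60 min RT; stop/detect 20 min; luminescence. Normalized to furafylline 57 uM = full inhibition.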

[3] = NFAT Signaling Pathway (AID 444); settings: Jurkat NFAT-bla M1, carbachol, beta-lactamase ratio, 5 h; at 17.2 µM (top of the series) unless noted;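 further: carbachol stimulus at about its EC50 of 1 µM final; on the % scale 0 is the no-effect control and ±100 the full control effect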
In short: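 Jurkat cells with NFAT-driven β-lactamase reporter and co-expressed M1 receptor, stimulated with carbachol (final 1 uM, ~EC50), compound titration, 5 h at 37 °C. CCF4 loaded 1 h at RT; 460/530 nm ratio gave %activity and AC50.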

[4] = Stat Signaling Pathway (AID 446); settings: ME-180 (cervical carcinoma) SIE beta-lactamase reporter, IL-6 stimulated, 5 h; at 17.2 µM (top of the series) unless noted;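 further: ME-180 cervical cancer cells given 40 pM IL-6 alongside compound; SIE-controlled beta-lactamase reporter measured as 460/530 nm FRET emission ratio; on the % scale 0 is the no-effect control and ±100 the full control effect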
In short: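 Emission at 460 and 530 nm (excitation 405 nm) reports SIE-controlled beta-lactamase in ME-180 cells. Cells received compound with 40 pM IL-6 for 5 hrs at 37 C; data scaled between 300 pM IL-6 and 125 nM JAK-inhibitor controls.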

[5] = biological target: Glucocorticoid receptor (Homo sapiens) (UniProt P04150); assay: GR-GFP Redistribution (AID 450;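 active means compounds whose dose series gives a full or clear partial fitted curve of increased nuclear translocation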; further: potency means the concentration at half of the fitted maximal effect); settings: U2OS GR-GFP nuclear translocation, laser cytometry, 2 h
[6] = biological target: Glucocorticoid receptor (Homo sapiens) (UniProt P04150); assay: GR-EFC Redistribution (AID 451; calls by dose curve; further: potency means the concentration at half of the fitted maximal effect); settings: CHO-K1 GR-EFC translocation, beta-gal luminescence, 2 h
In short: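 CHO-K1 cells expressing nuclear EA and GR-ED fragments of b-gal; compounds titrated up to 46 uM final, 2 h at 37 C. GR nuclear translocation read as complemented b-gal luminescence after 1 h RT detection.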

[7] = biological target: Mitogen-activated protein kinase 10 (Mus musculus) (UniProt Q61831); assay: JNK3 AlphaScreen Assay (AID 530);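 further: kinase came from lysate of stimulated human HepG2 cells; signal reports phosphorylation of biotinylated GST-cJun 1-79 at Ser73 with 10 µM ATP; on the % scale 0 is the no-effect control and ±100 the full control effect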
In short: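 HepG2 lysate (IL-1b/TNFa pre-activated) + biotin-GST-cJun 1-79 + anti-pSer73 cJun; cpd titration, 15 min RT; ATP 10 uM start; Tris pH 7.6, MgCl2, DTT, vanadate; beads in EDTA buffer; AlphaScreen.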

[8] = biological target: 3',5'-cyclic-AMP phosphodiesterase 4B (Homo sapiens) (UniProt Q07343); assay: qHTS Assay for Inhibitors of PDE-IV (AID 607; active means well fitted activation curve with a large enough effect in the main read-out, with a control signal flat, not every such curve was filed as active; further: % of control where 0% means no effect)
In short: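 The readout is membrane depolarisation from a cAMP-sensing CNG channel, detected with a potential dye at ex 535/em 590. Cells were HEK293-derived (endogenous PDE-IV) at 1000 cells/well, titrated up to 22.9 uM final.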

[9] = Cell Viability - BJ (AID 421; calls by dose curve;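 further: potency means the concentration at half of the fitted maximal effect; cells exposed to compound for 40 hours at 37 °C before readout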); settings: BJ fibroblast viability, qHTS
In short: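 Cytotoxicity in human BJ foreskin fibroblasts is scored as loss of cellular ATP after a 40-hour exposure, measured by luciferase luminescence. Controls are DMSO and 100 uM tamoxifen.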

[10] = Cell Viability - SK-N-SH (AID 435; calls by dose curve; further: potency means the concentration at half of the fitted maximal effect); settings: SK-N-SH neuroblastoma cell viability qHTS
In short: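 Luminescent ATP signal served as the viability read-out after 40 hours of compound treatment of human neuroblastoma SK-N-SH cells. Concentration-response data, scaled between DMSO and 100 uM tamoxifen, gave AC50 values by standard Hill modeling.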

[11] = Cell Viability - N2a (AID 540; active means well fitted curve in the direction sought with a large enough effect; an effect the other way counts as inactive or inconclusive; further: nearly all actives have a fitted effect of over 45% in size; further: potency means the concentration at half of the fitted maximal effect;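 on activity change, negative = cytotoxicity: plate controls were DMSO alone for no effect and tamoxifen control for full effect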); settings: N2a mouse neuroblastoma cell viability; activity change, negative = cytotoxicity: at 92.2 µM (top of the series)
In short: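 N2a mouse neuroblastoma, 1500 cells/well, 5 hr settle; compound 40 hr, 37 °C; CellTiter-Glo 20 min RT; luminescence; Hill-fit AC50.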

[12] = Cell Viability - NIH 3T3 (AID 541; active means well fitted curve in the direction sought with a large enough effect; an effect the other way counts as inactive or inconclusive; further: nearly all actives have a fitted effect of over 25% in size; further: potency means the concentration at half of the fitted maximal effect;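 on activity change, negative = cytotoxicity: plate controls were DMSO alone for no effect and tamoxifen positive control for full effect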); settings: NIH 3T3 cell viability, qHTS; activity change, negative = cytotoxicity: at 92.2 µM (top of the series)
In short: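 qHTS format; 40 hr compound exposure, 37 °C; CellTiter-Glo luminescence (cellular ATP) read-out after 20 min at RT. Decrease in ATP = cytotoxicity; AC50 from standard Hill fit.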

[13] = Cell Viability - H-4-II-E (AID 543; active means well fitted curve in the direction sought with a large enough effect; an effect the other way counts as inactive or inconclusive; further: nearly all actives have a fitted effect of over 35% in size; further: potency means the concentration at half of the fitted maximal effect)
In short: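 qHTS, rat hepatoma H-4-II-E, 1500 cells/well; 40 hr compound exposure, 37 °C; CellTiter-Glo ATP luminescence after 20 min RT; AC50 by standard Hill fit.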

[14] = Cell Viability - SH-SY5Y (AID 544; active means well fitted curve in the direction sought with a large enough effect; an effect the other way counts as inactive or inconclusive;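 further: 0% = DMSO alone and -100% = 100 µM tamoxifen; nearly all actives have a fitted effect of over 55% in size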); settings: SH-SY5Y neuroblastoma cell viability; viability change, negative = cytotoxic: at 92.2 µM (top of the series)
In short: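 SH-SY5Y, 1500 cells/well, 5 hr pre-incubation 37 °C; cpd 40 hr 37 °C; CellTiter-Glo 20 min RT; luminescence (ATP) read. qHTS concentration-response, Hill fit → AC50. Tamoxifen, doxorubicin as positive controls.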

[15] = Cell Viability - Renal Proximal Tubule (AID 545; active means well fitted curve in the direction sought with a large enough effect; an effect the other way counts as inactive or inconclusive; further: nearly all actives have a fitted effect of over 40% in size; further: potency means the concentration at half of the fitted maximal effect;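 on activity change, negative = cytotoxicity: 0% = DMSO only and -100% = 100 µM tamoxifen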)
In short: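 Luminescent ATP signal (CellTiter-Glo) served as the viability read-out after 40 hr compound exposure of freshly isolated rat proximal tubule cells at 37 °C. Concentration-dependent ATP loss was fitted with the Hill equation to give AC50.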

[16] = Cell Viability - Mesenchymal (AID 546; active means well fitted curve in the direction sought with a large enough effect; an effect the other way counts as inactive or inconclusive;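 further: cells exposed to compound for 40 hours before reading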; further: potency means the concentration at half of the fitted maximal effect;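 on activity change, negative = cytotoxicity: 0% = DMSO only and -100% = 100 µM tamoxifen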)
In short: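 Human renal mesenchymal cells (glomerulus-derived), 1000 cells/well, 5 hr 37 °C pre-incubation; compound 40 hr, 37 °C; CellTiter-Glo, 20 min RT; luminescence; AC50 via Hill equation.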

[17] = Cellular Toxicity (caspase-3) Jurkat (AID 655; active means well fitted curve in the direction sought with a large enough effect; an effect the other way counts as inactive or inconclusive;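 further: cells exposed to compound for 16 h at 37 °C before reading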)
In short: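 5000 Jurkat cells/well; compound 16 hr, 37 °C; Caspase-Glo 3/7 added, 20 min RT; luminescence read. Norm: DMSO = 0%, tamoxifen 100 uM = 100%. AC50, Hill model.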

[18] = Cell Viability - Jurkat (AID 426;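 active means dose-dependent loss of cell ATP signal giving a full or clear fitted curve, ranked by lower potency value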;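 further: potency means the concentration at half of the fitted maximal effect; cells exposed to compound for 40 hours at 37 °C before ATP read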); settings: qHTS
In short: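 Luminescent ATP read-out (CellTiter-Glo, 20 min at room temperature) after 40 hr compound exposure at 37 °C of Jurkat E6-1 cells, 5000/well. Decreased ATP taken as cytotoxicity; AC50 from standard Hill equation.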

[19] = Cell Viability - Hek293 (AID 427;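 active means compounds whose dose-response curve shows a full or clear partial loss of cell viability, called from curve shape rather than a numeric limit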;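 further: potency means the concentration at half of the fitted maximal effect; cells exposed to compound for 40 hours at 37 °C before reading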); settings: qHTS
In short: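 qHTS, human embryonic kidney (adenovirus-transformed) cells; 40 hr cpd, 37 °C; CellTiter-Glo ATP luminescence. Norm: DMSO = 0, 100 uM tamoxifen = 100% inhibition. Hill-fit AC50.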

[20] = Cell Viability - HepG2 (AID 433; calls by dose curve;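 further: potency means the concentration at half of the fitted maximal effect; potency for ATP loss meaning cytotoxicity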); settings: qHTS
In short: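 Read-out is luciferase-based quantitation of cellular ATP as a measure of viable HepG2 cells after 40 h treatment at 37 °C. Signal decrease is scaled between DMSO-only and 100 uM tamoxifen controls, with AC50 fitted by the Hill equation.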

Cytochrome P450 1A2 (Homo sapiens), sequence (P05177 whole entry, looked up): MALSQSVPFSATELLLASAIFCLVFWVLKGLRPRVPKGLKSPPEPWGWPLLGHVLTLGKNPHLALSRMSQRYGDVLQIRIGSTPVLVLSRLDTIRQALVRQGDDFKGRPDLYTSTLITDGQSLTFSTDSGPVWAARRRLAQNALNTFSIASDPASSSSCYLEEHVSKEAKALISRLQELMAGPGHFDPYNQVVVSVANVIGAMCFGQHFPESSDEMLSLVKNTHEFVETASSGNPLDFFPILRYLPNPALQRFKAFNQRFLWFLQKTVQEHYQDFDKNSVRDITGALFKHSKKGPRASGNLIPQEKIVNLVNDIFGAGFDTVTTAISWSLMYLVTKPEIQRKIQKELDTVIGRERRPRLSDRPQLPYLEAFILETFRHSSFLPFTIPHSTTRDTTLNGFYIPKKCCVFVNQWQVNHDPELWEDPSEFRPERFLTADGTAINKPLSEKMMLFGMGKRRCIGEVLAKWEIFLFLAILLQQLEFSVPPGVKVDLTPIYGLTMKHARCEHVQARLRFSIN
3',5'-cyclic-AMP phosphodiesterase 4B (Homo sapiens), sequence (Q07343 whole entry, looked up): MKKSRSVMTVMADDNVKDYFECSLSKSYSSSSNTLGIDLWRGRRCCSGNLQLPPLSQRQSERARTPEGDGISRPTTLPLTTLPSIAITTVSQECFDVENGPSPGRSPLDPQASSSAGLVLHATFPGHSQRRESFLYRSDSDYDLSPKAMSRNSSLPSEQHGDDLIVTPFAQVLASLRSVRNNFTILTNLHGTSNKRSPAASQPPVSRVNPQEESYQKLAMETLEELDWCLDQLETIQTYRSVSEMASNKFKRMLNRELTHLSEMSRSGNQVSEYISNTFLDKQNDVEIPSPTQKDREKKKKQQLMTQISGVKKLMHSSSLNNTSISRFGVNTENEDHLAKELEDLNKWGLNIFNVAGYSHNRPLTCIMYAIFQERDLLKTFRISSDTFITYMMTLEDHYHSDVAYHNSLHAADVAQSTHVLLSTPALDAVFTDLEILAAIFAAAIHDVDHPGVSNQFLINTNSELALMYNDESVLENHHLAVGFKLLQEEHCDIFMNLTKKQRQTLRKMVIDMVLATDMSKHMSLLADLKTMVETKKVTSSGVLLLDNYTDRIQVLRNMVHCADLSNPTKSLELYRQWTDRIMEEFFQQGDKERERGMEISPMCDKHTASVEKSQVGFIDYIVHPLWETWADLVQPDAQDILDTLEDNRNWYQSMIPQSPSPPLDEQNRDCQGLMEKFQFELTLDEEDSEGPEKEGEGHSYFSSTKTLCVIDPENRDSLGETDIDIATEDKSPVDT
Glucocorticoid receptor (Homo sapiens), sequence (P04150 whole entry, looked up, the tested form may be a part): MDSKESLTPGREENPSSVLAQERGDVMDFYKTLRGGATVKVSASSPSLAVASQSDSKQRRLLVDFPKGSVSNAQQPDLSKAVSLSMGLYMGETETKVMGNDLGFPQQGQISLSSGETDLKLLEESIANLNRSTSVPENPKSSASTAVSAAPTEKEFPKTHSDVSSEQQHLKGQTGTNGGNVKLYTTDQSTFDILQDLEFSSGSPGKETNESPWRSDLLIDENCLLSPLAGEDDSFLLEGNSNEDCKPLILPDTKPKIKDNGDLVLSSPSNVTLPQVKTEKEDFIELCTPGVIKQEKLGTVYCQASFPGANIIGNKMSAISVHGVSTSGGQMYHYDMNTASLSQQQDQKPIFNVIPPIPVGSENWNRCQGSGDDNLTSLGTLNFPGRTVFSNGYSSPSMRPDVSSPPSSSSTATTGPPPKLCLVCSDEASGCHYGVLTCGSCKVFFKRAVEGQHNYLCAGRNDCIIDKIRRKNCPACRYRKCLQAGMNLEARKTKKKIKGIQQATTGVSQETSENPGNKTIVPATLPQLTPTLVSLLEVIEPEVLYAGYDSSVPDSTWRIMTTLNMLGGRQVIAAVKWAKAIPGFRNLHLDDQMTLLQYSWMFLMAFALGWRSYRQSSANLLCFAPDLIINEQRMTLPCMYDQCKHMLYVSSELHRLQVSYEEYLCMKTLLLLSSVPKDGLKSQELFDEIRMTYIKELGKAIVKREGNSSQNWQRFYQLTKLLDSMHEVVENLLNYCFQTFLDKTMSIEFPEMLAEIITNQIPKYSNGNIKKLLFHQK

Nc1ccc(S(=O)(=O)Nc2ccccn2)cc1
inactive: activity change, negative = inhibition [1] -6.81% and -4.21% | Potency [2] | activity change, negative = inhibition [3] -3.78% and -28.1% | activity, negative = inhibition [4] -7.68% and -0.177% | Potency [5] > 20.6 µM | Potency [6] > 20.6 µM | Potency [7] | outcome [8]

OCc1ccc(-c2nn(Cc3ccccc3)c3ccccc23)o1
inactive: activity change, negative = inhibition [1] -16.4% [at 38 µM] | activity change, negative = inhibition [3] 4.66% [at 38 µM] | activity, negative = inhibition [4] -17.6% [at 38 µM] | Potency [5] > 46 µM | Potency [6] > 46 µM | outcome [8]
active: Potency [2] 1.58 µM

COc1ccc2cc3[n+](cc2c1OC)CCc1cc2c(cc1-3)OCO2
inactive: activity change, negative = inhibition [1] 10.1% | Potency [9] > 92 µM | Potency [10] > 92 µM | activity, negative = inhibition [4] -1.52% | Potency [5] > 20.6 µM | Potency [6] > 20.6 µM | Potency [7] | Potency [13] | Potency [14] | Potency [15] | Potency [16] | outcome [8] | outcome [17]
active: Potency [2] 5.01 µM | Potency [11] 1.26 µM | Potency [12] 1 µM

Cc1cc(NS(=O)(=O)c2ccc(N)cc2)no1
inactive: activity change, negative = inhibition [1] 3.59% and 0.387% | Potency [9] > 92 µM | Potency [18] > 92 µM | Potency [19] > 92 µM | Potency [20] > 92 µM | Potency [10] > 92 µM | activity change, negative = inhibition [3] 1.34% and -21.2% | activity, negative = inhibition [4] 2% and 5.36% | Potency [5] > 20.6 µM | Potency [6] > 20.6 µM | Potency [7] | Potency [11] | activity change, negative = cytotoxicity [12] -14.5% | Potency [13] | Potency [14] | Potency [15] | Potency [16] | outcome [8] | outcome [17]

CC[C@H](C)C(=O)O[C@H]1C[C@@H](C)C=C2C=C[C@H](C)[C@H](CC[C@@H]3C[C@@H](O)CC(=O)O3)[C@H]21
inactive: activity change, negative = inhibition [1] -19.5% | Potency [9] > 92 µM | Potency [19] > 92 µM | activity, negative = inhibition [4] -3.85% | Potency [5] > 20.6 µM | Potency [7] | outcome [17]
active: Potency [11] 2 µM | activity change, negative = cytotoxicity [12] -92.8% | Potency [13] 7.94 µM | Potency [15] 2 µM | Potency [16] 7.94 µM

Cc1cccc(N(C)C(=S)Oc2ccc3ccccc3c2)c1
inactive: activity change, negative = inhibition [1] -6.52% and 9.03% | activity, negative = inhibition [4] 4.85% and -13.1% | Potency [5] > 20.6 µM | Potency [6] > 20.6 µM
active: Potency [2] 2.51 µM

COc1ncnc(NS(=O)(=O)c2ccc(N)cc2)c1OC
inactive: activity change, negative = inhibition [1] -3.45% | Potency [2] | activity change, negative = inhibition [3] -25.1% | activity, negative = inhibition [4] -3.42% | Potency [7] | outcome [8]

COc1ccc2c(c1)c(CC(=O)OCC(=O)O)c(C)n2C(=O)c1ccc(Cl)cc1
inactive: activity change, negative = inhibition [1] -9.7% and -8.22% | Potency [2] | activity change, negative = inhibition [3] 2.54% and 1.97% | activity, negative = inhibition [4] 1.57% and -16% | Potency [5] > 20.6 µM | Potency [6] > 20.6 µM | Potency [7] | outcome [8]

COc1cc(NS(=O)(=O)c2ccc(N)cc2)nc(OC)n1
inactive: activity change, negative = inhibition [1] 1.62% and 1.87% | Potency [2] | activity change, negative = inhibition [3] -19.2% | activity, negative = inhibition [4] 9.03% and -4.46% | Potency [5] > 20.6 µM | Potency [6] > 20.6 µM | Potency [7] | outcome [8]

CCCCOc1ccc(CC(=O)NO)cc1
inactive: activity change, negative = inhibition [1] -22.1% and -10.8% | activity change, negative = inhibition [3] -5.9% and 15% | activity, negative = inhibition [4] -9.96% and -7.15% | Potency [5] > 20.6 µM | Potency [6] > 20.6 µM | Potency [7]
active: Potency [2] 1.58 µM

Cc1noc(NS(=O)(=O)c2ccc(N)cc2)c1C
inactive: activity change, negative = inhibition [1] 3.21% and 4.22% | Potency [2] | Potency [9] > 92 µM | Potency [18] > 92 µM | Potency [19] > 92 µM | Potency [20] > 92 µM | Potency [10] > 92 µM | activity change, negative = inhibition [3] -7.16% and 11.7% | activity, negative = inhibition [4] 7.81% and 5.09% | Potency [7] | Potency [11] | activity change, negative = cytotoxicity [12] -8.82% | Potency [13] | Potency [14] | Potency [15] | Potency [16] | outcome [8] | outcome [17]

COC(=O)Nc1nc2ccc(Sc3ccccc3)cc2[nH]1
active: Potency [2] 0.794 µM
inactive: activity change, negative = inhibition [1] 1.3% and 6.61% | activity change, negative = inhibition [3] -6.14% | activity, negative = inhibition [4] 1.46% and -3.37% | Potency [5] > 20.6 µM | Potency [6] > 20.6 µM | Potency [7] | outcome [8]
